Laboratory results taken from PubChem BioAssay.
Activity calls are given as the source filed them.

Experiments:
[1] = compound effects on lung adenocarcinoma cell viability – A549, calcein-AM fluorescence, 48 h, basal, profiling panel (AID 1162); details: higher = more signal
[2] = compound effects on differentiated 3T3-L1 adipocyte viability – cell-based, 3T3-L1 adipocytes, calcein-AM fluorescence, 48 h, basal, profiling panel (AID 1163); details: 3T3-L1 adipocytes viability, higher = more signal
[3] = compound effects on hepatocellular carcinoma cell viability – HepG2, calcein-AM fluorescence, 48 h, basal, profiling panel (AID 1164); details: higher = more signal
[4] = compound effects on multiple myeloma cell viability – MM1S, calcein-AM fluorescence, 48 h, basal, profiling panel (AID 1165); details: higher = more signal;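 also: viability of MM1S multiple myeloma cells under basal unstimulated conditions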
[5] = calcein-AM signal in unstimulated myeloma cells – cell-based, calcein-AM fluorescence, 48 h, PK04 Diversity Set, profiling panel (AID 1166); details: RPMI8226 myeloma viability, higher = more signal;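 also: cells grown under basal conditions without added stimulus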
[6] = JC-1 mitochondrial signal, unstimulated HepG2 cells – cell-based, JC-1 fluorescence, 24 h, 100 nL compound, profiling panel (AID 1167); details: HepG2 mitochondrial potential, higher = more signal
[7] = JC-1 mitochondrial signal, unstimulated adipocytes – cell-based, JC-1 fluorescence, 3T3-L1 adipocytes, 24 h, 100 nL compound, profiling panel (AID 1168); details: JC-1 mitochondrial fluorescence, higher = more signal, called active from +8 up or from −8 down
[8] = JC-1 mitochondrial signal, unstimulated myeloma cells – cell-based, JC-1 fluorescence, RPMI8226, 24 h, 100 nL compound, profiling panel (AID 1169); details: JC-1 mitochondrial potential fluorescence, higher = more signal
[9] = JC-1 mitochondrial signal, unstimulated MM1S myeloma – cell-based, JC-1 fluorescence, 24 h, 100 nL compound, profiling panel (AID 1170); details: MM1S mitochondrial potential, higher = more signal
[10] = resazurin metabolic signal in A549 cells – cell-based, resazurin fluorescence, 24 h, PK04 Diversity Set, profiling panel (AID 1171); details: A549 viability, higher = more signal, called active from +8 up or from −8 down
Also: test concentration not given here.

| Structure (SMILES) | z-score [1] | z-score [2] | z-score [3] | z-score [4] | z-score [5] | z-score [6] | z-score [7] | z-score [8] | z-score [9] | z-score [10] |
| --- | --- | --- | --- | --- | --- | --- | --- | --- | --- | --- |
| Oc1ccc2cc[n+](Cc3cc4c(cc3Br)OCO4)cc2c1 | 1.58 | -0.35 | 0.312 | 0.677 | -1.77 | -1.12 | 0.418 (inactive) | -0.123 | 0.313 | -0.585 (inactive) |
| O=C(O)[C@@H]1C[C@@H]2C(=O)N3CCC[C@H]3C(=O)N2[C@@H]1c1ccc(O)cc1 | -0.335 | 1.13 | -0.763 | -3.42 | 0.0242 | 0.0357 | -0.184 (inactive) | -0.704 | -1.34 | -0.609 (inactive) |
| CCCCC[C@H]1OC[C@@]23C=C(Br)[C@@H](CC12)[C@@]1(CO1)C3=O (stereo not given in full) | 0.433 | -0.0037 | -0.424 | -2.8 | -1.5 | -1.76 | -0.498 (inactive) | -0.314 | -0.824 | -0.612 (inactive) |
| CCCC=C(CCC)[C@@H](NS(=O)(=O)c1ccc(C(F)(F)F)cc1)c1ccccc1 | -0.511 | -0.217 | -0.832 | -0.266 | -1.86 | -4.98 | -0.61 (inactive) | -0.519 | -1.51 | 0.221 (inactive) |
| CCCC=C(CCC)[C@@H](NC(=O)c1cccs1)c1ccc(C(=O)OC)cc1 | 0.126 | -0.302 | -0.125 | 0.388 | 0.45 | -0.115 | -0.0911 (inactive) | 0.973 | -0.997 | 0.902 (inactive) |
| C#CCN([C@@H](Cc1ccccc1)C(=O)OC)[C@@H](/C=C/C1CC1)[C@H](O)Cc1ccccc1 | -1.03 | -0.347 | -1.38 | -3.12 | -2.25 | 0.993 | -0.21 (inactive) | -1.03 | -1.51 | 2.25 (inactive) |
| C=C(COC)/C(=C/C[C@H](OC(=O)c1ccncc1)c1ccc(CO)o1)c1cnc2ccccc2c1 | 0.349 | -0.474 | -0.439 | -1.41 | -0.366 | -1.06 | -0.582 (inactive) | 0.178 | -0.592 | -0.319 (inactive) |
| COCCOC(=O)N1C(=O)[C@@]2(c3cc(C#CC4(O)CCCCCC4)ccc31)[C@H](c1ccc(O)cc1)N1[C@H](c3ccccc3)[C@H](c3ccccc3)OC(=O)[C@H]1[C@@H]2C(=O)N1CCN(c2ncccn2)CC1 | -0.98 | 0.284 | 0.278 | -1.61 | -1.16 | -0.81 | -0.912 (inactive) | -0.406 | -0.091 | 0.435 (inactive) |
| CCOC(=O)C1=C[C@@H](C(C)C)N(S(=O)(=O)c2ccc(C)cc2)[C@H]1c1ccc(C(F)(F)F)cc1 | -0.731 | -0.448 | -1.53 | -2.91 | -1.65 | 3.7 | -0.216 (inactive) | -0.208 | -0.446 | 0.793 (inactive) |
| O=c1cccc(-c2ccc([N+](=O)[O-])cc2)o1 | 0.419 | 0.294 | 0.273 | -0.369 | -0.308 | 0.302 | 0.543 (inactive) | 0.379 | -1.01 | -0.0447 (inactive) |
| CCOC(=O)C[C@H]1[C@H](OC(=O)c2ccccc2-c2ccccc2)[C@@H](NC(=O)c2ccc3ccccc3n2)c2cc(OCCCO)ccc2N1C(=O)Cc1ccc(OC)cc1 | 0.278 | 0.054 | 0.266 | 0.0554 | -0.826 | 0.972 | -0.363 (inactive) | -0.209 | -0.112 | 0.0225 (inactive) |
| COc1ccc(C#Cc2ccc3c(c2)[C@]2(C(=O)N3)[C@H](c3ccc(O)cc3)N3[C@H](c4ccccc4)[C@H](c4ccccc4)OC(=O)[C@H]3[C@@H]2C(=O)Nc2nc3ccccc3s2)cc1 | 0.453 | 1.89 | -0.0578 | -1.4 | -2.6 | -2.28 | 0.0579 (inactive) | -0.429 | 0.0506 | -1.21 (inactive) |
| C=CCC(OC(C)=O)[C@@H]1[C@@H](N(Cc2cc3ccccc3o2)C(=O)Cc2ccc(F)cc2)c2cc(OCCCO)ccc2N1C(=O)Cc1ccc2ccccc2c1 (stereo not given in full) | 0.181 | -0.136 | 0.766 | -0.082 | -0.759 | 1.22 | -0.683 (inactive) | -0.311 | 1.19 | 0.0336 (inactive) |
| CC#CCO[Si](C#Cc1ccccc1)(C(C)C)C(C)C | -0.511 | -0.458 | -0.175 | -0.806 | -1.83 | -1.51 | -0.628 (inactive) | -0.845 | -1.3 | -0.537 (inactive) |
| O=C(Cc1ccccc1)[C@H]1C2C=CCCC(c3ccccc3)=C2CN1Cc1ccccc1 (stereo not given in full) | 0.128 | 0.169 | 0.436 | 0.743 | 0.602 | 0.655 | 0.122 (inactive) | -0.196 | 0.584 | 0.807 (inactive) |
| COc1ccc(CCNC(=O)[C@@H]2c3ccccc3C(=O)N(C3CCCCC3)[C@H]2c2ccc(CO)cc2)cc1 | 1.19 | 1.1 | 0.383 | 0.05 | -0.746 | 1.83 | -0.053 (inactive) | -0.726 | 0.337 | 0.332 (inactive) |

| Structure (SMILES) | z-score [1] | z-score [2] | z-score [3] | z-score [4] | z-score [5] | z-score [6] | z-score [7] | z-score [8] | z-score [9] | z-score [10] |
| --- | --- | --- | --- | --- | --- | --- | --- | --- | --- | --- |
| C=CCC(OC(C)=O)[C@@H]1[C@@H](N(Cc2cccc3ccccc23)C(=O)Cc2ccc(OC)cc2)c2cc(OCCCO)ccc2N1C(=O)c1ccc(-c2ccccc2)cc1 (stereo not given in full) | -0.433 | 1.12 | 0.256 | -0.47 | 0.0509 | 2.36 | 0.286 (inactive) | 0.0206 | 0.621 | 0.48 (inactive) |
| O=C1C2C=CC(C(O)c3ccco3)N(Nc3ccccc3F)C2C(=O)N1c1ccccc1 (stereo not given) | -0.356 | -0.912 | -0.0718 | -0.142 | 0.243 | -1.27 | -0.346 (inactive) | -0.201 | 0.128 | 0.279 (inactive) |
| C=CC[C@H](OC(=O)Nc1ccc(SC)cc1)c1ccc(O)c2ccccc12 | -2.22 | -0.162 | -3.05 | -2.74 | -4.21 | -3.26 | 0.41 (inactive) | -1.02 | -2.09 | -1.24 (inactive) |
| N[C@@H](Cc1ccccc1)C(=O)NCc1cn(Cc2ccccc2)nn1 | 0.322 | 0.0811 | -0.256 | -0.0838 | -1.11 | 0.178 | -0.0638 (inactive) | 0.556 | 0.919 | 0.825 (inactive) |
| O=C(O)[C@@H]1[C@@H]2C(=O)N(c3ccccc3)C(=O)[C@@H]2C[C@@H]1Sc1ccccc1 | -0.653 | -0.832 | -1.32 | -0.939 | -0.616 | -0.829 | -0.867 (inactive) | 0.718 | -0.773 | 0.0964 (inactive) |
| CCOC(=O)C[C@H]1[C@H](OC(=O)Cc2ccc3c(c2)OCO3)[C@@H](NC(=O)C2CCCCC2)c2cc(OCCCO)ccc2N1C(=O)c1ccccc1 | 1.99 | -0.193 | -0.0568 | 0.567 | -0.354 | 1.69 | 0.247 (inactive) | 0.0348 | 0.137 | 0.745 (inactive) |
| CCOC(=O)C1=CC[C@@H](c2ccccc2F)N(S(=O)(=O)c2ccc(C)cc2)[C@H]1c1ccccc1 | -0.982 | -0.815 | -0.244 | -1.47 | -0.413 | 2.25 | -1.35 (inactive) | -0.0368 | -1.24 | 2.12 (inactive) |
| CN(C)CCCCCCNC(=O)[C@@H]1C[C@@H]2C(=O)N3CCC[C@H]3C(=O)N2[C@@H]1c1cccc(OCCO)c1 | -0.84 | -0.314 | -0.679 | -0.592 | -0.156 | -1.06 | 0.444 (inactive) | 0.605 | 0.784 | -0.954 (inactive) |
| C=C[C@@H](CO)N(Cc1ccc(OC)cc1)S(=O)(=O)c1ccc(Br)cc1 | 1.49 | 0.773 | 0.349 | 1.39 | 0.613 | 0.622 | 2.05 (inactive) | 0.359 | -0.159 | 1.23 (inactive) |
| CN(C)c1ccc(C(O)C2C=CC3C(=O)NC(=O)C3N2Nc2ccccn2)cc1 (stereo not given) | -0.8 | -0.358 | -0.331 | -0.286 | -0.333 | -1.21 | -0.339 (inactive) | -0.492 | 0.468 | -0.348 (inactive) |
| C#CCN(Cc1ccccc1Br)[C@H](/C=C/c1ccccc1)[C@@H](O)Cc1ccccc1 | -0.892 | -0.566 | -1.54 | -1.63 | -3.89 | -2.68 | -0.694 (inactive) | -0.538 | 0.42 | 2.3 (inactive) |
| C=C[C@@H](OC)[C@H](OC(=O)Nc1ccc(OC)cc1)c1ccc(O)c(F)c1 | -0.705 | 0.792 | -0.723 | -2.17 | -2.47 | -2.82 | -1.1 (inactive) | -0.276 | -0.0233 | -0.0973 (inactive) |
| C=C[C@H]1C(C(=O)OCC)=CC[C@@H](c2ccccc2)N1S(=O)(=O)c1ccc(C)cc1 | -0.438 | -1.05 | -0.708 | -0.465 | -1.46 | 5.08 | -0.517 (inactive) | -0.309 | -1.21 | 0.69 (inactive) |
| CC(C)NC(=O)[C@@]1(C)c2ccccc2C(=O)N(Cc2ccc(OC(F)(F)F)cc2)[C@H]1c1ccc(CO)cc1 | -0.692 | 1.08 | 0.0903 | -0.0831 | -0.676 | 2.05 | -0.682 (inactive) | -0.547 | -1.67 | -0.0752 (inactive) |
| NCCCCCCNC(=O)[C@@H]1C[C@@H]2C(=O)N[C@@H](CCCCN)C(=O)N2[C@@H]1c1ccc(O)cc1 | -0.551 | 0.207 | -0.99 | -1.25 | -0.0734 | -1.31 | 0.535 (inactive) | -0.0408 | -0.276 | -0.71 (inactive) |
| CCCNC(=O)[C@@H]1c2ccccc2C(=O)N(Cc2ccc(OC(F)(F)F)cc2)[C@H]1c1ccc(CO)cc1 | 1.17 | 0.385 | 2.08 | 0.157 | 0.485 | 3.22 | 1.22 (inactive) | 0.432 | 0.129 | 0.285 (inactive) |
